The nature of test [1]: yeast TOR pathway RPL19A-GFP modulators, primary screen, cell-based, S. cerevisiae, multiplex flow cytometry (AID 1862; in the data active = percent of DMSO control GFP below about 86%;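 also: lower values mimic rapamycin by blocking the RPL19A rise seen in DMSO cells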). Conditions: S. cerevisiae RPL19A-GFP strain, flow cytometry fluorescence, 3 h; at 10 µM; stronger effect = lower value.
The nature of test [2]: modulators of MEP2-GFP levels in yeast, primary screen, S. cerevisiae, multiplex flow cytometry (AID 1867;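 active = GFP response, as percent of the DMSO control, above the screen-wide mean plus 3 SD, about 139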;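 also: median GFP channel fluorescence of barcode-gated MEP2-GFP cells measured by flow cytometry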). Conditions: S. cerevisiae MEP2-GFP strain, 3 h, at 10 µM, stronger effect = higher value, 100% means same as DMSO wells. On the technique in general: A flow cytometer gives signals particle by particle.
The nature of test [3]: modulators of CIT2-GFP expression in yeast, primary screen, S. cerevisiae, GFP fusion, multiplex flow cytometry (AID 1870;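 active = percent response above a set limit, the screen-wide mean plus 3 SD, cut at about 130% in these data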;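 also: barcoded CIT2-GFP strain pooled with four other GFP strains with rapamycin as positive control; median GFP fluorescence per well over plate mean of DMSO wells so 100% = DMSO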). The following applies: 3 h, at 10 µM, stronger effect = higher value.
Test [4] is described as follows: modulators of LAP4-GFP expression in yeast, primary screen, S. cerevisiae, multiplex flow cytometry (AID 1873). The following applies: 3 h, at 10 µM, stronger effect = higher value.
A short description of test [5]: modulators of AGP1-GFP expression in yeast TOR pathway, primary screen, cell-based, multiplex flow cytometry, S. cerevisiae (AID 1887;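 active = GFP signal above the screen-wide mean plus 3 SD, that is over about 124.5% of the solvent control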;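 also: AGP1-GFP fusion strain of S. cerevisiae within a five-strain barcoded multiplex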). Conditions: 3 h, at 10 µM, stronger effect = higher value.
The nature of test [6]: inhibitors of CD8+ T cell-vesicle binding, pilot screen, LFA-1/ICAM-1 modulator project, MLPCN validation set, flow cytometry (AID 2523;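 active = response below a set limit, under 55% cells CD8-positive and vesicle-bound, and CD8 cells' 90th-percentile brightness under 279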;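 as to vesicle binding response: mean PE anti-B7-1 fluorescence of CD8+ cells relative to row control; 100% = QL9-loaded vesicles with DMSO vehicle in the same plate row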). The following applies: 2C mouse CD8+ T cells, at 7 µM, stronger effect = lower value; double positive events: measured here: CD8+/vesicle+ event percentage.
Test [7] addresses Integrin beta-1 (Homo sapiens) + Integrin alpha-4 (Homo sapiens) (UniProt P13612+P05556). Description: inhibition of HUTS-21 binding to VLA-4, pilot screen, VLA-4 allosteric modulator project, U937 cells, HUTS-21 mAb, flow cytometry, validation set (AID 2674;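 active = inhibition above 50%, about 3 SD of the validation set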;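 also: antibody binding induced by the VLA-4 ligand LDV present at three times its Kd; 0% = LDV ligand with antibody and no compound and 100% = antibody without LDV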). The following applies: HUTS-21 LIBS mAb binding, at 6.7 µM, stronger effect = higher value, binding induced by LDV ligand.
A short description of test [8]: superoxide lowering in aged yeast cells, pilot screen, validation compound set (AID 2706;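 active = superoxide response below 65% of plate, a cut near 3 SD across the whole screen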;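 also: yeast exposed to compound for one week at 30 degrees C before staining; 100% = mean of all compound wells on the same plate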). Conditions: S. cerevisiae aging, superoxide DHE fluorescence; at 10 µM; stronger effect = lower value.
Test [9] deals with Beta-adrenergic receptor kinase 1 (Homo sapiens) (UniProt P25098). Description: GRK2 binders displacing RNA aptamer, biochemical, validation, human GRK2, bead flow cytometry (AID 488806;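 active = aptamer binding inhibition above 30%, about 3 SD of noise from non-fluorescent compounds; inactive = inhibition at or below 30%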). Conditions: bead-bound GRK2, FAM-aptamer displacement, at 10 µM, stronger effect = higher value.
Chain of Beta-adrenergic receptor kinase 1 (Homo sapiens) (P25098 whole entry, looked up): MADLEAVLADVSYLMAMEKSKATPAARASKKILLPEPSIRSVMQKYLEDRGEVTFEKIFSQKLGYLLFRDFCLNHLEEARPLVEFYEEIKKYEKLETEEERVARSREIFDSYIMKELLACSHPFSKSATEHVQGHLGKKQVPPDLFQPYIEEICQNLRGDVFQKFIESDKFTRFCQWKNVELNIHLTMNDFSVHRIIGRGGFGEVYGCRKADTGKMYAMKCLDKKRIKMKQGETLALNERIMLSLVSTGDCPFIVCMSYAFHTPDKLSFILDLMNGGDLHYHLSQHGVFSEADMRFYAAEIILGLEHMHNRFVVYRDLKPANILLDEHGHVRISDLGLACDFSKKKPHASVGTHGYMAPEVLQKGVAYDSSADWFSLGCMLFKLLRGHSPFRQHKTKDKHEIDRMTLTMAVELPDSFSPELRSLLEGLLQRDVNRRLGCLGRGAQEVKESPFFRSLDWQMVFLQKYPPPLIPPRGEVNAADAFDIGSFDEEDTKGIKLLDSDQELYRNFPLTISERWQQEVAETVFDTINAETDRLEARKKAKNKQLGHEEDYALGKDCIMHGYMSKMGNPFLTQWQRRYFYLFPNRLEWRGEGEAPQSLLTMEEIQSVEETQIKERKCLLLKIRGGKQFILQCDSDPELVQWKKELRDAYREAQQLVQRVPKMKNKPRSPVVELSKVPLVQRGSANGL
Test [10] deals with Beta-2 adrenergic receptor (Homo sapiens) (UniProt P07550). Description: beta2AR agonists driving receptor internalization, pilot screen, cell-based, FAP fluorogen, flow cytometry, validation set (AID 504459;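 active = percent response above 42, roughly 3 SD of non-fluorescent test compounds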;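 also: agonist-driven loss of surface beta2AR via internalization measured by FAP dye flow cytometry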). Conditions: Am2.2-beta2AR cells, FAP surface receptor flow cytometry; at 10 µM; stronger effect = higher value.
Chain of Beta-2 adrenergic receptor (Homo sapiens) (P07550 whole entry, looked up): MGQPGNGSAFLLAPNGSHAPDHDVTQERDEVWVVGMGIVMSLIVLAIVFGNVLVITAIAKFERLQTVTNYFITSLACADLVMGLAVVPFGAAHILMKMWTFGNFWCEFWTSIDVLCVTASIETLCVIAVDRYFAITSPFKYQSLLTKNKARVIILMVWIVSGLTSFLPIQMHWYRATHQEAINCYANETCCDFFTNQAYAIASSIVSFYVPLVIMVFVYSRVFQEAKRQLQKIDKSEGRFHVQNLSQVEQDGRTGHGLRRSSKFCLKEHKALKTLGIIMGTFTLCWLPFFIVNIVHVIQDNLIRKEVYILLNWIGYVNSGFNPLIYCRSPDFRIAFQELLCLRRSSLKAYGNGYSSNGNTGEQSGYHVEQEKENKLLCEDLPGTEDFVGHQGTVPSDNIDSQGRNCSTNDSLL
Test [11] concerns the target AP-2 complex subunit beta (Homo sapiens) (UniProt P63010). Description: inhibitors of arrestin peptide binding to AP2, pilot screen, biochemical, validation set, GST-AP2 beads, flow cytometry (AID 504541;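 active = inhibition above 54%, about 3 SD of non-fluorescent compounds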;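 also: AP2 carries R879A mutation and is captured from E. coli lysate; bead-bound FITC arrestin peptide fluorescence measuring arrestin peptide binding to AP2; 0% = DMSO wells and 100% = excess unlabeled arrestin peptide control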). The following applies: FITC arrestin peptide, at 10 µM, stronger effect = higher value, AP2 beta2 appendage fragment, R879A mutant.
Test [12] can be described thus: yeast V-ATPase proton transport modulators, S. cerevisiae, pHLuorin, HTS validation (AID 504600; in the data active = response above about 15%;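 also: plate controls were DMSO for no effect and reference compound for full effect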). The following applies: S. cerevisiae pHLuorin cytosolic pH, at 10 µM, stronger effect = higher value.
The test system of test [13] is anti-desmoglein-3 scFv antibody binding to human DSG3. Description: inhibitors of anti-DSG3 scFv binding to DSG3, pilot screen, biochemical, validation compound set, bead-based, flow cytometry (AID 588368;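 active = binding below the plate cutoff, the plate median minus 3 SD, with a reading above zero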;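 also: signal is the median channel fluorescence of bead-bound GFP antibody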). The following applies: Protein G beads, DSG3-Fc, scFv-GFP binding, at 10 µM, stronger effect = lower value.
Test [14] is described as follows: inhibitors of fungal efflux pumps CDR1, CDR2, MDR1, pilot screen, validation compound set, multiplex, phenotypic (AID 588506;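 active = efflux inhibition above 0.42, the validation set average plus 4 SD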;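 also: Nile Red retained in cells so higher fluorescence means more efflux inhibition; 0 = negative control wells and 1 = enniatin B 25 µM full block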). The following applies: S. cerevisiae pump-expressing triplex, Nile Red efflux flow cytometry; at 10 µM; stronger effect = higher value; the pumps come from Candida albicans.
Test [15] addresses ATP-binding cassette sub-family B member 6 (Homo sapiens) (UniProt Q9NP58). Description: ABCB6 transporter inhibitors, pilot screen, K562-ABCB6 cells, flow cytometry, validation set (AID 588550;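 active = inhibition above the screen-wide mean plus 3 SD, about 51%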;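 also: 0% = DMSO wells and 100% = benzethonium chloride 70 µM positive control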). Conditions: K562-ABCB6 porphyrin accumulation, 1 h, at 10 µM, stronger effect = higher value.
The nature of test [16]: promoters of myeloid differentiation in arrested cells, primary screen, cell-based, GFP/MAC1 double positive, flow cytometry, validation set (AID 588685;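 active = differentiation response of at least 50%, scaled between solvent and reference control, from cells with both markers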;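 also: compound exposure lasts four days before antibody staining and flow analysis; 0% = DMSO wells and 100% = 5 µM fulvestrant positive control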). Conditions: ER-HoxA9 marrow cells, stronger effect = higher value, normalized: vehicle 0, fulvestrant 100.

Inconclusive results are not listed. Activity calls are given as the source filed them.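 The calls were made as follows, unless noted: active = GFP signal, as percent of the solvent control, above the screen mean plus 3 SD, about 149; inconclusive = no reading because the compound's own fluorescence upset strain identification; inactive = the rest.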

Chain of ATP-binding cassette sub-family B member 6 (Homo sapiens) (Q9NP58 whole entry, looked up): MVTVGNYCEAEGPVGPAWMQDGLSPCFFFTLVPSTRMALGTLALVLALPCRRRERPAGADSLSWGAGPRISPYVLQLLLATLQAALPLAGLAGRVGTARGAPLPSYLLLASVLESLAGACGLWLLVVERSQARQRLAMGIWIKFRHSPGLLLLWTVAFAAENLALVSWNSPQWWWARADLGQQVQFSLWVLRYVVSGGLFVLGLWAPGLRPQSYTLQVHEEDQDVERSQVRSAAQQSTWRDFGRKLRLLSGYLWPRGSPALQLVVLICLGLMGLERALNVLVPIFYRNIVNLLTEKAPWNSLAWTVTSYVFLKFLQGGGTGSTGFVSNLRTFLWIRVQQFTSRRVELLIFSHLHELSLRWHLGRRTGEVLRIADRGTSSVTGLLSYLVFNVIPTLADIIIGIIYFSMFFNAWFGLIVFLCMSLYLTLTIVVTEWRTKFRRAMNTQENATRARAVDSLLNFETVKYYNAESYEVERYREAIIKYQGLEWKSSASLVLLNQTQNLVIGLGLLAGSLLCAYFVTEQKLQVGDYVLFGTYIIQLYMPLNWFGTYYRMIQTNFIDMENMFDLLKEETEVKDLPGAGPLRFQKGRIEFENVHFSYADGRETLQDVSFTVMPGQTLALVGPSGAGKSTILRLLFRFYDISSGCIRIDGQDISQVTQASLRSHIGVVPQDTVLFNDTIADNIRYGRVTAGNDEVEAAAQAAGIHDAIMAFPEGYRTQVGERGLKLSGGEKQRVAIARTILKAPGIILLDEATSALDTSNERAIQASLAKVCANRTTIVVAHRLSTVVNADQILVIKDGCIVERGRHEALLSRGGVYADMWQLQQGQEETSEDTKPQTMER
Chain of Integrin beta-1 (Homo sapiens) + Integrin alpha-4 (Homo sapiens) (P05556 whole entry, looked up): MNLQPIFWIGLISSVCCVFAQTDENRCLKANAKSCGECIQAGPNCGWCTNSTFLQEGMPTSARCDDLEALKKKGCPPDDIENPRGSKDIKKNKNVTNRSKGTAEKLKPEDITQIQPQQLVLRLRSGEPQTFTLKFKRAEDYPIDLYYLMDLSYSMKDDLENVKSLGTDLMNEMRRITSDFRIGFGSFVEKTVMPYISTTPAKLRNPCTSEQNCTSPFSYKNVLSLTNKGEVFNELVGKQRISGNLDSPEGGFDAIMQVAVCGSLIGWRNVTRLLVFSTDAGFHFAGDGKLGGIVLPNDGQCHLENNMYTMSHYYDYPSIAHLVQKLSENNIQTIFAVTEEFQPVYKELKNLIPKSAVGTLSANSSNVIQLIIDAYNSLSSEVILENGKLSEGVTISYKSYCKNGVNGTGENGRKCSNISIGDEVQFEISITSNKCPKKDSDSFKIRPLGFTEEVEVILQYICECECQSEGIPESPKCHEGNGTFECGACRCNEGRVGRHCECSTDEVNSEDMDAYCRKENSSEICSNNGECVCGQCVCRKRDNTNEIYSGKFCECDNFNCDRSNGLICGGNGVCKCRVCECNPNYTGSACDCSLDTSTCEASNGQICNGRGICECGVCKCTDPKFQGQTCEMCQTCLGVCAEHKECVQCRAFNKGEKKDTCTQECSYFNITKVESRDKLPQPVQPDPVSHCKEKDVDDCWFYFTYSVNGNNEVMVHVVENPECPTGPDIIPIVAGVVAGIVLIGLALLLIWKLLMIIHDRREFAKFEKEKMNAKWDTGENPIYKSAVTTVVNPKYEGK
Chain of Integrin beta-1 (Homo sapiens) + Integrin alpha-4 (Homo sapiens) (P13612 whole entry, looked up): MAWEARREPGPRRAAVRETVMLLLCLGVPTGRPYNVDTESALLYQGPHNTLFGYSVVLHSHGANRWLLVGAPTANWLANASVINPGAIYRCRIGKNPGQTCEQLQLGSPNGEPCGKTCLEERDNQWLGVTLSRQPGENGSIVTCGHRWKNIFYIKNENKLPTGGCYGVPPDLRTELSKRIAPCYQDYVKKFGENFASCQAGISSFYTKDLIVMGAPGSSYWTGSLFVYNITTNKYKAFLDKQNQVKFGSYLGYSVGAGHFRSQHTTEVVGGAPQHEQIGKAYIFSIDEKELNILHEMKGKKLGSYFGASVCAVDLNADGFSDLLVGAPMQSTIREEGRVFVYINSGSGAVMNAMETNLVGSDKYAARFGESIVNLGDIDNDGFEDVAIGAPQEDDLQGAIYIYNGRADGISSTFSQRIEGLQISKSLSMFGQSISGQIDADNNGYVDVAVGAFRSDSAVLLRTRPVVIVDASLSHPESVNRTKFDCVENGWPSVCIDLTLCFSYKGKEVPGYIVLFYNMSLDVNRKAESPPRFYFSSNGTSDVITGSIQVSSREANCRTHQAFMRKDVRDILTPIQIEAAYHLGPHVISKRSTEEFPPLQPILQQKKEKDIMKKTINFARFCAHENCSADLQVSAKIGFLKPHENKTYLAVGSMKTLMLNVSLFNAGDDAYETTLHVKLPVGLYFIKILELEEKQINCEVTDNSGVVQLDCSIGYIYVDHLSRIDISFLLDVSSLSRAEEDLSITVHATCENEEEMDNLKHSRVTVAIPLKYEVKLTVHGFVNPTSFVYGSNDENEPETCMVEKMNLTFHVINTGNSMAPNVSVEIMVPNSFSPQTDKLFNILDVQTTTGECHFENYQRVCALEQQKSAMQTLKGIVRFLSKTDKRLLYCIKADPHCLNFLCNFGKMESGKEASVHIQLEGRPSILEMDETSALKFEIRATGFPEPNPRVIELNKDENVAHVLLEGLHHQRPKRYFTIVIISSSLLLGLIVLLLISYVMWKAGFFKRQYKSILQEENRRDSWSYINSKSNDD
Chain of AP-2 complex subunit beta (Homo sapiens) (P63010 whole entry, looked up, the tested form may be a part, one chain of several): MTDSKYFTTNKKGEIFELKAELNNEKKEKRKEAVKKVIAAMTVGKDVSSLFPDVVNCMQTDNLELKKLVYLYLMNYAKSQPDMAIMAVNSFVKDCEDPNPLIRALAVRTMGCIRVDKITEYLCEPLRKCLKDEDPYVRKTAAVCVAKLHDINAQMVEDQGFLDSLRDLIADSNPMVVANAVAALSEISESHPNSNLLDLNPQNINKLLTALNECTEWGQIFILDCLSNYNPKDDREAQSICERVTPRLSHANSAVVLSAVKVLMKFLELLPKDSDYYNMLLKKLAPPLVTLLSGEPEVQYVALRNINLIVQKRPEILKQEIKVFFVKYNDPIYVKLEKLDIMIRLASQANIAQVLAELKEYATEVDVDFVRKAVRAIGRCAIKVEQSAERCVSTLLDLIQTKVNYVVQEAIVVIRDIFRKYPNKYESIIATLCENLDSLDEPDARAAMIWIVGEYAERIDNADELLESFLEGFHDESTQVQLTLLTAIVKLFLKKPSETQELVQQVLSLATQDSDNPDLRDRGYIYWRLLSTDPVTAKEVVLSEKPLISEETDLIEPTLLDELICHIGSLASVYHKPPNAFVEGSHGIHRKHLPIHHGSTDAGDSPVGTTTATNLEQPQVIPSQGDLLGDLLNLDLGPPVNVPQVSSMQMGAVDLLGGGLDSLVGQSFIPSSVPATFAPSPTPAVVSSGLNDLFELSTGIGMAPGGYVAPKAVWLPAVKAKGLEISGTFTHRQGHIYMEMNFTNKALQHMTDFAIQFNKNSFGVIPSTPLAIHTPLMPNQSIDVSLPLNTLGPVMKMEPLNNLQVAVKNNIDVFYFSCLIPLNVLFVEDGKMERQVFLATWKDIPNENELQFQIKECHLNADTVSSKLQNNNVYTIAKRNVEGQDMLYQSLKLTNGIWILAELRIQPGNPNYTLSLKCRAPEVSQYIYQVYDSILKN

The inhibition is the change of the read-out against control, counted positive when it falls. As to `CC(C)C12CN3CC(C(C)C)(CN(C1)C3c1ccccc1)C2O` (stereo unspecified), the percent of DMSO control GFP in test [1] is 98.9% (inactive). Also, the GFP response vs DMSO in test [2] and in [4] was 101% (inactive) in each case. In [3], the percent response of DMSO control is 101% (inactive). Moreover, the GFP response, % of DMSO in [5] is 109% (inactive). In [6], this molecule showed a double positive events of 63.9%. In addition, in test [6], the vesicle binding response was 110% (inactive). Also, the values for the inhibition in [7], in [11] and in [15] were 14.2% (inactive), 8.13% (inactive) and 6% (inactive), respectively. In [8], the superoxide response (% of plate) was 99.3% (inactive). The aptamer binding inhibition in [9] is 6% (inactive). The response was -12.3% (inactive) in [10] and -11% (inactive) in [12]. Besides, in [13], the binding (% of control) was 104% (inactive). Besides, the efflux inhibition (fraction of control) in test [14] is -0.09 (inactive). Besides, the differentiation response in test [16] is -0.06% (inactive).

For the molecule `O=c1[nH]c(=O)n([C@H]2C[C@H](O)[C@@H](CO)O2)cc1C(F)(F)F`, in test [1], the percent of DMSO control GFP is 103% (inactive). Moreover, the GFP response vs DMSO in test [2] is 101% (inactive); in [4], 94% (inactive). Also, in [3], the percent response of DMSO control was 97.8% (inactive). Besides, the GFP response, % of DMSO in test [5] was 94.8% (inactive). In test [6], the double positive events turned out to be 58.6%. The vesicle binding response in test [6] was 48.9% (inactive). For the same molecule, the inhibition in [7] is -11.9% (inactive); in [11] it was 13.9% (inactive); in test [15] it was 1% (inactive). In addition, in test [8], the superoxide response (% of plate) was 108% (inactive). Besides, the aptamer binding inhibition in test [9] is 1% (inactive). Further, the response in [10] was -1.49% (inactive); in [12] it was -1.8% (inactive). Also, in test [13], the binding (% of control) is 100% (inactive). Further, in test [14], the efflux inhibition (fraction of control) was 0.02 (inactive). In addition, the differentiation response in test [16] was -1.71% (inactive).

For `COc1ccc([C@H]2[C@H](C(=O)OC(C)(C)C)N3N=Cc4ccccc4C3C23C(=O)c2ccccc2C3=O)cc1OC` (stereo partly specified), in test [1], the percent of DMSO control GFP is 99.1% (inactive). The figures for the GFP response vs DMSO in test [2] and in test [4] were 106% (inactive) and 97.4% (inactive), respectively. In test [3], the percent response of DMSO control is 97.7% (inactive). Moreover, in test [5], the GFP response, % of DMSO is 89.1% (inactive). The double positive events in [6] is 49.9%. For the same molecule, the vesicle binding response in [6] is 39.2% (active). For the same molecule, the inhibition in test [7] is -45.5% (inactive); in test [11], 61.9% (active); in test [15] it was -27% (inactive). For the same molecule, the superoxide response (% of plate) in [8] was 103% (inactive). For the same molecule, in test [9], the aptamer binding inhibition is -1% (inactive). In addition, the values for the response in [10] and in [12] were 35.3% (inactive) and -3.19% (inactive), respectively. In addition, the binding (% of control) in test [13] is 96.8% (inactive). For the same molecule, the efflux inhibition (fraction of control) in [14] was -0.06 (inactive). Moreover, the differentiation response in test [16] was -13.6% (inactive).

Turning to `C[C@]12CC[C@@H]3c4ccc(O)cc4CC[C@H]3[C@@H]1C[C@@H](O)[C@@H]2O[C@@H]1O[C@H](C(=O)O)[C@@H](O)[C@H](O)[C@H]1O`, the percent of DMSO control GFP in test [1] was 90.6% (inactive). Further, the GFP response vs DMSO is 113% (inactive) in test [2] and 77% (inactive) in test [4]. For the same molecule, the percent response of DMSO control in test [3] is 108% (inactive). Moreover, the GFP response, % of DMSO in test [5] is 104% (inactive). This molecule came in with a double positive events in test [6] of 61.7%. Besides, the vesicle binding response in test [6] is 249% (inactive). Also, the inhibition was -10% (inactive) in [7], -6.28% (inactive) in [11] and 8% (inactive) in [15]. The superoxide response (% of plate) in [8] is 109% (inactive). The aptamer binding inhibition in test [9] was 4% (inactive). The response in test [10] is -7.17% (inactive); in [12], -6.58% (inactive). The binding (% of control) in test [13] was 105% (inactive). In [14], the efflux inhibition (fraction of control) is 0.12 (inactive). The differentiation response in test [16] was -4.91% (inactive).

For `O=C(O)COc1ccc2occ(C(=O)c3ccccc3)c2c1`, in test [1], the percent of DMSO control GFP is 99.8% (inactive). Moreover, the GFP response vs DMSO in [2] was 106% (inactive); in test [4], 96% (inactive). In addition, the percent response of DMSO control in test [3] was 101% (inactive). Further, the GFP response, % of DMSO in [5] is 92.9% (inactive). This molecule also had a double positive events in test [6] of 63.9%. Moreover, the vesicle binding response in test [6] is 180% (inactive). The inhibition in test [7] is 15.1% (inactive); in test [11], 0.98% (inactive); in test [15] it was 3% (inactive). Also, in test [8], the superoxide response (% of plate) is 107% (inactive). Moreover, the aptamer binding inhibition in test [9] was 4% (inactive). Also, the response is -5% (inactive) in test [10] and 0.64% (inactive) in test [12]. The binding (% of control) in [13] was 94.2% (inactive). In addition, in [14], the efflux inhibition (fraction of control) was -0.17 (inactive). The differentiation response in [16] was 7.09% (inactive).

As to `COC(=O)C1=C(C)NC(C)=C(C(=O)OCCN(C)Cc2ccccc2)C1c1cccc([N+](=O)[O-])c1` (stereo unspecified), the percent of DMSO control GFP in [1] was 101% (inactive). Moreover, the GFP response vs DMSO in [2] is 108% (inactive); in test [4], 100% (inactive). Moreover, the percent response of DMSO control in test [3] is 96.5% (inactive). Besides, in test [5], the GFP response, % of DMSO was 110% (inactive). The molecule also yielded a double positive events in test [6] of 61.3%. Further, the vesicle binding response in test [6] was 159% (inactive). Also, the inhibition in test [7] was 0.25% (inactive); in test [11] it was 57.5% (active); in test [15], -2% (inactive). Also, the superoxide response (% of plate) in test [8] was 98.7% (inactive). Also, the aptamer binding inhibition in [9] was 1% (inactive). In addition, the response in test [10] is 0.14% (inactive); in test [12], -9.84% (inactive). Also, in [13], the binding (% of control) was 97.3% (inactive). In addition, the efflux inhibition (fraction of control) in test [14] was 0.01 (inactive). In addition, in test [16], the differentiation response is -1.65% (inactive).

With `O=C(c1ccco1)N(CCC(c1ccccc1)c1ccco1)Cc1ccco1` (stereo unspecified), the percent of DMSO control GFP in test [1] was 103% (inactive). Also, the GFP response vs DMSO is 95.2% (inactive) in test [2] and 99.9% (inactive) in test [4]. The percent response of DMSO control in test [3] was 106% (inactive). Besides, in test [5], the GFP response, % of DMSO is 104% (inactive). Further, the double positive events in test [6] is 80%. The vesicle binding response in test [6] is 8050% (inactive). In addition, the inhibition in test [7] was -1.79% (inactive); in test [11], 3.27% (inactive); in test [15], -3% (inactive). For the same molecule, in [8], the superoxide response (% of plate) is 104% (inactive). For the same molecule, the aptamer binding inhibition in test [9] was 5% (inactive). Besides, the response in test [10] was 6.76% (inactive); in test [12], -0.61% (inactive). Moreover, the binding (% of control) in test [13] is 99.7% (inactive). For the same molecule, the efflux inhibition (fraction of control) in test [14] is 0.15 (inactive). For the same molecule, the differentiation response in [16] was -13.6% (inactive).

As for `Cc1ccc2nc(N=C(N)N)nc(C)c2c1`, in [1], the percent of DMSO control GFP was 111% (inactive). Moreover, the GFP response vs DMSO in test [2] is 107% (inactive); in [4] it was 114% (inactive). In addition, in test [3], the percent response of DMSO control is 110% (inactive). Moreover, the GFP response, % of DMSO in test [5] was 118% (inactive). In test [6], this molecule returned a double positive events of 58.7%. The vesicle binding response in test [6] was 124% (inactive). Also, the inhibition in [7] was -13.2% (inactive); in test [11], 0.05% (inactive); in test [15] it was 5% (inactive). In addition, the superoxide response (% of plate) in test [8] was 91.5% (inactive). Besides, the aptamer binding inhibition in [9] is -1% (inactive). Further, the figures for the response in test [10] and in test [12] were -5.11% (inactive) and 5.97% (inactive), respectively. Besides, in test [13], the binding (% of control) is 109% (inactive). Further, the efflux inhibition (fraction of control) in test [14] was -0.02 (inactive). Also, the differentiation response in test [16] is -8.96% (inactive).
